Columns and labels:
Assay in all cases: thermal shift delta Tm vs DMSO control; higher = stronger stabilization (binding)
Conditions in all cases: 12.5 µM; protein concentration 2 µM
LOC_OS01G57100-cb003 = test system: LOC_OS01G57100-cb003
Method in brief: (§1)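 Thermal shift values come from differential scanning fluorimetry on purified rice kinase domains made in E. coli, with melting temperatures obtained from Boltzmann fits. Samples of 19.5 μl held 2 μM kinase, 100 mM potassium phosphate pH 7.5, 150 mM NaCl, 10% glycerol, 5 × SYPRO Orange and compound in DMSO, and were heated from 25°C to 95°C at 0.05°C/s. Each shift is a triplicate mean relative to the DMSO-only protein sample.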

LOC_OS01G60330-cb001 = test system: LOC_OS01G60330-cb001
Method in brief: as §1

LOC_OS01G60700-cb002 = test system: LOC_OS01G60700-cb002
Method in brief: as §1

LOC_OS01G63280-cb003 = test system: LOC_OS01G63280-cb003
Method in brief: as §1

LOC_OS01G67340-cb003 = test system: LOC_OS01G67340-cb003
Method in brief: as §1

LOC_OS01G70970-cb002 = test system: LOC_OS01G70970-cb002
Method in brief: as §1

LOC_OS02G07810-cb001 = test system: LOC_OS02G07810-cb001
Method in brief: as §1

LOC_OS02G08530-cb003 = test system: LOC_OS02G08530-cb003
Method in brief: as §1

LOC_OS02G14120-cb001 = test system: LOC_OS02G14120-cb001
Method in brief: as §1

LOC_OS02G17970-cb001 = test system: LOC_OS02G17970-cb001
Method in brief: as §1
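Further: purified Escherichia coli-expressed rice kinase domain construct.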

Row | SMILES | thermal shift delta Tm (LOC_OS01G57100-cb003) [°C] | thermal shift delta Tm (LOC_OS01G60330-cb001) [°C] | thermal shift delta Tm (LOC_OS01G60700-cb002) [°C] | thermal shift delta Tm (LOC_OS01G63280-cb003) [°C] | thermal shift delta Tm (LOC_OS01G67340-cb003) [°C] | thermal shift delta Tm (LOC_OS01G70970-cb002) [°C] | thermal shift delta Tm (LOC_OS02G07810-cb001) [°C] | thermal shift delta Tm (LOC_OS02G08530-cb003) [°C] | thermal shift delta Tm (LOC_OS02G14120-cb001) [°C] | thermal shift delta Tm (LOC_OS02G17970-cb001) [°C]
1 | COc1ccc(-c2ccc3c(N4CCOCC4)nc(N4C[C@@H](C)O[C@@H](C)C4)nc3n2)cc1CO | 0.55 | 0.67 | 0.28 | -0.12 | -0.53 | -0.02 | 0.61 | 0.4 | -0.18 | 0.46
2 | Cc1cc(Nc2nc(N[C@@H](C)c3ncc(F)cn3)ncc2Cl)[nH]n1 | 1.57 | 4.82 | 0.28 | 1.3 | -0.24 | 2.3 | 0.96 | 2.02 | 8.03 | 0.48
3 | CCC(=O)Nc1cccc(Oc2nc(Nc3ccc(N4CCN(C)CC4)cc3OC)ncc2Cl)c1 | 0.87 | 1.08 | 1.14 | 0.16 | 0.44 | 0.22 | 0.45 | 1.46 | 0.22 | 0.04
4 | Cc1cc(CS(=O)(=O)c2ccccc2)cc(OCc2ccc(CN3CCC[C@@H]3CO)cc2)c1 | 0.61 | 0.03 | 1.22 | -0.1 | -0.36 | 0.62 | 0.61 | 0.53 | -0.41 | 0.96
5 | FC(F)c1nc2ccccc2n1-c1nc(N2CCOCC2)nc(N2CCOCC2)n1 | 0.81 | 1.34 | 1.13 | 0.27 | -0.18 | 0.47 | 0.59 | 0.83 | 0.41 | 0.88
6 | CCN1CCN(Cc2ccc(Nc3ncc(F)c(-c4cc(F)c5nc(C)n(C(C)C)c5c4)n3)nc2)CC1 | -0.28 | 0.1 | 0.59 | 0.27 | 0.39 | -0.01 | 0.46 | 2.49 | 5.93 | 0.23
7 | CCOc1ccn(-c2ccc(F)cc2)c(=O)c1C(=O)Nc1ccc(Oc2ccnc(N)c2Cl)c(F)c1 | 1.62 | 0.89 | 0.32 | 6.59 | 0.42 | 0.37 | 1.56 | 1.41 | 4.74 | 1.32
8 | Cc1ccc([N+](=O)[O-])cc1S(=O)(=O)N(C)/N=C/c1cnc2ccc(Br)cn12 | 3.41 | -0.03 | 1.24 | 1.7 | 3.58 | 4.2 | 0.51 | 6.04 | 9.06 | 1.2
9 | C[C@H](NC(=O)/C(C#N)=C/c1cccc(Br)n1)c1ccccc1 | 2.09 | 0.03 | -0.53 | -4.67 | -1.18 | -1.46 | 0.51 | 0.47 | -1.36 | -2.09
10 | CC(C)(C)Cn1c(N)nc2ccc(-c3[nH]c(C(C)(C)C)nc3-c3ccc(F)cc3)nc21 | -3.53 | -0.79 | 0.1 | -0.16 | 0.92 | -0.04 | -0.18 | 0.38 | -1.12 | -0.24
11 | Cc1ccc(NC(=O)c2ccc(CN3CC[C@H](N(C)C)C3)c(C(F)(F)F)c2)cc1Nc1nccc(-c2cncnc2)n1 [Bafetinib (INNO-406)] | 1.86 | 0.46 | 1.32 | 0.68 | 0.51 | 0.51 | 0.39 | 1.13 | 0.81 | 0.5
12 | O=C(c1ccc(Nc2nccc(-c3cc4ccccc4s3)n2)cc1)N1CCC(N2CCCC2)CC1 [IKK-16 (IKK Inhibitor VII)] | 0.94 | 12.6 | 0.43 | 2.16 | 3.52 | 2.66 | 0 | 2.32 | 11.1 | 0.35
13 | CCN1C(=O)CNc2ncc(-c3ccc(-c4nc[nH]n4)nc3C)nc21 | 1.53 | 0.57 | 0.53 | -0.65 | -0.28 | 0.01 | 0.72 | 0.04 | -0.7 | 0.77
14 | COc1ccc(Cl)cc1NC(=O)Nc1cc(C)nc2ccccc12 | 1.28 | 1.01 | 0.92 | 0.87 | 0.83 | 0.66 | 1.12 | 0.89 | 0.14 | 0.65
15 | O=c1cc(N2CCOCC2)oc2c(-c3ccc4c(c3)OCCO4)csc12 | 0.23 | 0.29 | -0.31 | 0.2 | 0.35 | 0.12 | -0.78 | 0.62 | 1.45 | -0.32
16 | CNc1nc(Nc2cnn([C@H]3CCN(C4COC4)C[C@@H]3F)c2Cl)ncc1C(F)(F)F | 0.76 | 2.09 | 0.99 | 0.1 | 0.67 | 1.35 | 0.49 | 2.55 | 2.26 | 0.35
17 | Cc1ccc(C(=O)Nc2ccc(CN3CCN(C)CC3)c(C(F)(F)F)c2)cc1C#Cc1cnc2[nH]ncc2c1 [GZD824 Dimesylate] | 1.83 | 4.46 | 1.12 | 16.6 | 2.51 | 5.22 | 0.8 | 3.54 | 4.33 | 0.61
18 | C=CC(=O)N1CCN(CCCn2c(=O)c(-c3c(Cl)c(OC)cc(OC)c3Cl)cc3cnc(NC)nc32)CC1 | 1.48 | -0.24 | 0.2 | -0.06 | 0.02 | 0.17 | -0.82 | 0.53 | 0.67 | -0.31

From the supplement of paper PMC9694430
